According to PubChem BioAssay (EPA / NIEHS):
The source made the active and inactive calls. How the source made its calls: active means hit-call score of the fitted dose curve at least 0.9, where 1 is the maximum; inactive means score below 0.9.

Experiment: UKN2_HCS_IMR90_cell_viability: Viability Assessment in the University of Konstanz (UKN) Leist Lab Neural Crest Cell Migration Assay in human induced IMR90 Pluripotent Stem Cells (UKN2) (AID 2284233);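 further: cells exposed to compound for 24 h after a 24 h migration phase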
Experimental: UKN2_HCS_IMR90 is a cell-based, multiplexed-readout assay screening for neural crest cell migration and cell viability that uses IMR90 (neural crest cells differentiated from iPSC), a human embryo cell line, with measurements taken at […] after chemical dosing in a microplate: 96-well plate. UKN2, also known as cMINC, is an assay that uses IMR90 cells (neural crest cells differentiated from iPSC) as a model of neural crest cell migration. 24 hr after cell seeding, cell migration was initiated and proceeded for 24 hr. Then, chemical was applied, and after 24 hr of exposure migration and viability were assessed using high-content imaging of cells stained with calcein-AM and Hoechst H-33342.UKN2_HCS_IMR90_cell_viability is an assay component measured from the UKN2_HCS_IMR90 assay. It is designed to make measurements of enzyme activity, a form of viability reporter, as detected with Fluorescence intensity signals by HCS Fluorescent Imaging.The assay endpoint UKN2_HCS_IMR90_cell_viability was analyzed with bidirectional fitting relative to DMSO as the negative control and baseline of activity. Using a type of viability reporter, gain or loss-of-signal activity can be used to understand viability effects. To generalize the intended target to other relatable targets, this assay endpoint is annotated to the cell cycle intended target family, where the subfamily is viability.
The wells are coated with PLO/laminin/fibronectin. Then, silicone stoppers are placed into the wells of a 96-well plate. Cells are seeded around the stoppers and allowed to attach for 24 hours. Day 0: The silicone stoppers are removed and the medium is replaced with pre-warmed, fresh N2-S medium containing the cytokines EGF and FGF. Cells are allowed to migrate into the cell free area. Day 1: 25 ul of the 5x concentrated toxicants are added to the wells. The cells plus toxicants are incubated for 24 h. Day 2: Cells are stained with calcein-AM and Hoechst (H-33342) for 30 min before imaging with a high content imaging microscope. Quantification of migration and viability is done by high content imaging analysis.

Compound | outcome | AC50
C[C@@H]1CC[C@@H](C(C)(C)O)[C@H](O)C1 | inactive | –
CC(=O)N[C@@H](CC(=O)O)C(=O)O | inactive | –
C[C@@H]1CCO[C@H]2Cn3cc(C(=O)NCc4ccc(F)cc4F)c(=O)c(O)c3C(=O)N12 | inactive | –
CCc1ccccc1 | inactive | –
Cc1ccccc1 | inactive | –
CCCCCC(C)(CC)C(=O)NC (stereo not given) | inactive | –
CC(C)O | inactive | –
Brc1cc(Br)c(Oc2cc(Br)c(Br)cc2Br)cc1Br | inactive | –
CC(=O)OC/N=[N+](\C)[O-] | inactive | –
O.O=S(=O)([O-])[O-].[Mn+2] | – | 50 µM (active)
CC(CNC(=S)[S-])NC(=S)[S-].[Zn+2] (stereo not given) | inactive | –
CCCCCC=C(C)C(CC)CCO (stereo not given) | inactive | –
Cc1[nH]n(C)c(=O)c1C(=O)c1ccc(C(F)(F)F)cc1S(C)(=O)=O | inactive | –
BrC1CC(Br)CC(Br)CC(Br)CC(Br)CC(Br)C1 (stereo not given) | inactive | –
CC(C)c1nn(C(=O)NC(C)(C)C)c(=O)n1N | inactive | –
